Compounds without any hit were thinned out: in the full panel of roughly 83,000, 20% have a hit.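 The test compound was applied at a single concentration to cells in 96-well plates for 48 hours, and percent growth was recorded.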 Activity calls are given as the source filed them. Rule for the calls: active = growth percent below 10; inactive = the rest.
What was measured:
Assay in all cases: NCI-60 one-dose screen, 48 h (100 = growth as untreated, 0 = no growth, -100 = all killed)
Settings in all cases: 10 µM unless noted
EKVX NSCLC = test system: EKVX NSCLC
SN12C renal = test system: SN12C renal
UO-31 renal = test system: UO-31 renal
TK-10 renal = test system: TK-10 renal
ACHN renal = test system: ACHN renal
CAKI-1 renal = test system: CAKI-1 renal
A498 renal = test system: A498 renal
CCRF-CEM leukemia = test system: CCRF-CEM leukemia
MOLT-4 leukemia = test system: MOLT-4 leukemia
RPMI-8226 leukemia = test system: RPMI-8226 leukemia
OVCAR-8 ovarian = test system: OVCAR-8 ovarian
OVCAR-5 ovarian = test system: OVCAR-5 ovarian
OVCAR-4 ovarian = test system: OVCAR-4 ovarian
SK-OV-3 ovarian = test system: SK-OV-3 ovarian
IGROV1 ovarian = test system: IGROV1 ovarian
OVCAR-3 ovarian = test system: OVCAR-3 ovarian
NCI/ADR-RES ovarian = test system: NCI/ADR-RES ovarian
T-47D breast = test system: T-47D breast
HS 578T breast = test system: HS 578T breast

Row | SMILES | growth (EKVX NSCLC) | growth (SN12C renal) | growth (UO-31 renal) | growth (TK-10 renal) | growth (ACHN renal) | growth (CAKI-1 renal) | growth (A498 renal) | growth (CCRF-CEM leukemia) | growth (MOLT-4 leukemia) | growth (RPMI-8226 leukemia) | growth (OVCAR-8 ovarian) | growth (OVCAR-5 ovarian) | growth (OVCAR-4 ovarian) | growth (SK-OV-3 ovarian) | growth (IGROV1 ovarian) | growth (OVCAR-3 ovarian) | growth (NCI/ADR-RES ovarian) | growth (T-47D breast) | growth (HS 578T breast)
1 | COc1ccc2c(c1)nc(N)c1c3ccccc3cn21 | 72.7% (inactive) | 89.6% (inactive) | 59% (inactive) | 125% (inactive) | 81.1% (inactive) | 68.5% (inactive) | 75.2% (inactive) | 74.5% (inactive) | 73.8% (inactive) | 80.3% (inactive) | 87.8% (inactive) | 113% (inactive) | 95.6% (inactive) | 85.6% (inactive) | 73.1% (inactive) | 79.3% (inactive) | 69.1% (inactive) | 70.7% (inactive) | 
2 | Cn1cc(-c2nc(-c3c[nH]c4ncc(F)cc34)cs2)c2cccnc21 | 84.3% (inactive) | 101% (inactive) | 100% (inactive) | 124% (inactive) | 93.7% (inactive) | 92.5% (inactive) | 109% (inactive) | 102% (inactive) | 101% (inactive) | 100% (inactive) | 105% (inactive) | 93.4% (inactive) | 82.2% (inactive) | 109% (inactive) | 108% (inactive) | 117% (inactive) | 100% (inactive) | 59.9% (inactive) | 
3 | O=C1NC(=O)/C(=C\c2ccccc2)C2=C1CCCC2 | 95% (inactive) | -64.7% (active) | -46.7% (active) | 0.712% (active) | 15.7% (inactive) | 7.29% (active) | 101% (inactive) | 35.8% (inactive) | 38.1% (inactive) | 51.3% (inactive) | -6.04% (active) | 80% (inactive) | 91.2% (inactive) | 152% (inactive) |  | -73.9% (active) | 61.2% (inactive) | 198% (inactive) | 35.2% (inactive)
4 | COc1cc([C@@H]2c3cc4c(cc3C(O[C@@H]3O[C@@H]5CO[C@@H](c6cccs6)OC5[C@H](O)[C@H]3O)C3COC(=O)[C@@H]32)OCO4)cc(OC)c1O (some centres undefined) | 12.7% (inactive) | -9.91% (active) | -72.2% (active) | -54.7% (active) | -54.3% (active) | -10.3% (active) | -73.2% (active) | -1.14% (active) | 3.06% (active) | -20.8% (active) | -43% (active) | -9.71% (active) | 13.8% (inactive) | -13.6% (active) | -5.65% (active) | -54% (active) | 60.3% (inactive) | -0.0776% (active) | -3.69% (active)
5 | CCC(C)CC(CC)NCCN1CCN(C(CC)CC(C)CC)C1=S (centres undefined) | 23% (inactive) | 36.9% (inactive) | 41.4% (inactive) | 58.5% (inactive) | 52.4% (inactive) | 59.6% (inactive) | 61.9% (inactive) | 24.3% (inactive) | 38.5% (inactive) | -46.2% (active) | 62.7% (inactive) | 37.2% (inactive) | 37.8% (inactive) | 56.2% (inactive) | 52.7% (inactive) | 39.5% (inactive) | 56.4% (inactive) | -9.85% (active) | 67.2% (inactive)
6 | CCCCc1nc(Cl)c(CO)n1Cc1ccc(-c2ccccc2-c2nn[nH]n2)cc1 | 88.1% (inactive) | 99.3% (inactive) | 82.2% (inactive) | 108% (inactive) | 107% (inactive) | 90.5% (inactive) | 119% (inactive) | 113% (inactive) | 100% (inactive) | 115% (inactive) | 103% (inactive) | 101% (inactive) | 109% (inactive) | 106% (inactive) | 104% (inactive) | 111% (inactive) | 105% (inactive) | 110% (inactive) | 110% (inactive)
7 | O=C1C2C3C=CC(O3)C2C(=O)N1Nc1ccccc1 (centres undefined) | 101% (inactive) | 107% (inactive) | 101% (inactive) | 103% (inactive) | 103% (inactive) | 93.5% (inactive) | 68.1% (inactive) | 96.1% (inactive) | 101% (inactive) | 108% (inactive) | 105% (inactive) | 97.4% (inactive) |  | 118% (inactive) | 124% (inactive) | 113% (inactive) | 105% (inactive) | 112% (inactive) | 111% (inactive)
